In PubChem BioAssay (EPA / NIEHS) one finds outcome and AC50 data, which are given here for three compounds.

SMILES strings stand for the structures. Results filed as inconclusive are left out. More than one record can exist for a structure, and the calls need not agree. Active and inactive are the calls of the source. The calls were made as follows, unless noted: active = hit-call score of the fitted dose curve at least 0.9, where 1 is the maximum; inconclusive = response in the unintended direction; inactive = score below 0.9.

Broadly, the AC50 is the concentration giving half of the maximal activity seen.

In experiment [1] the target is human Peroxisome Proliferator-activated Receptor alpha (PPARa), PPARA (gene 5465) (UniProt Q07869). Description: ATG_PPARa_TRANS: Attagene TRANS-FACTORIAL HepG2 Assay for human Peroxisome Proliferator-activated Receptor alpha (PPARa) (AID 2283001). The essentials:
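Reporter transcripts from GAL4-UAS units in transfected HepG2 were quantified 24 h after dosing. Detection used reverse transcription, PCR, fluorescent primer extension and capillary electrophoresis, with DMSO as baseline.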

The target in experiment [2] is human Peroxisome Proliferator-activated Receptor delta (PPARd), PPARD (gene 5467) (UniProt Q03181). Description: ATG_PPARd_TRANS: Attagene TRANS-FACTORIAL HepG2 Assay for human Peroxisome Proliferator-activated Receptor delta (PPARd) (AID 2283002). A digest of the protocol: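 Transient HepG2 transfection (multiple GAL4-UAS RTUs, chimeric receptor-Gal4); 24 h dosing; total RNA → oligo(dT) RT → PCR → 6-FAM primer extension → HpaI cut → CE. Positive direction vs DMSO.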
Sequence of human Peroxisome Proliferator-activated Receptor delta (PPARd), PPARD (gene 5467) (Q03181 whole entry, looked up, the tested form may be a part): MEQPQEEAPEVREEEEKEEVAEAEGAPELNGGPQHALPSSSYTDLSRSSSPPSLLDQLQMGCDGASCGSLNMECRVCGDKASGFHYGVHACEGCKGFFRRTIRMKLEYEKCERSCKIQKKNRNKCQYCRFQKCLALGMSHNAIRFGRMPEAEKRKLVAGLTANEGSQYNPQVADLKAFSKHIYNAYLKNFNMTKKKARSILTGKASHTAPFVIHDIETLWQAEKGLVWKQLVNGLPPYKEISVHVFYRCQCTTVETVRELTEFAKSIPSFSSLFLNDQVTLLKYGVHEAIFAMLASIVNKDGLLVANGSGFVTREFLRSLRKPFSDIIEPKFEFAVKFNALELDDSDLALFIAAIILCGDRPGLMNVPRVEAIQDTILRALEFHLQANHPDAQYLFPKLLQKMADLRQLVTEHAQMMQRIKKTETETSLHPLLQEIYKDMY

A short description of experiment [3]: BSK_3C_Proliferation: Cell Proliferation Assessment in the BioMAP Diversity Plus: 3C Assay (AID 2283006; active = hit-call score of the fitted dose curve at least 0.9, where 1 is the maximum; inactive = score below 0.9;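 as to AC50: potency may reflect either rise or fall in cell number versus DMSO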). The following applies: primary human endothelial cells (HUVEC). A digest of the protocol: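 Human umbilical vein endothelial cells were grown sub-confluent and exposed to chemical for 48 h, then fixed with 10% TCA and stained with 0.1% sulforhodamine B; absorbance at 560 nm gave relative cell number, fitted bidirectionally against DMSO baseline.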

Experiment [4] concerns the target Nuclear receptor subfamily 1 group I member 2 (Homo sapiens) (UniProt O75469). The experiment can be described thus: ATG_PXR_TRANS: Attagene TRANS-FACTORIAL HepG2 Assay for human Pregnane X Receptor (PXR) (AID 2283008). A digest of the protocol:
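HepG2 cells transiently transfected with GAL4-UAS reporter units and PXR-Gal4 chimera, exposed 24 h. Reporter mRNA quantified by RT-PCR, fluorescent labelling, HpaI digestion and capillary electrophoresis; gain of signal vs DMSO.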

Experiment [5] concerns the target human Retinoic Acid Receptor gamma (RARg), RARG (gene 5916) (UniProt P13631). The experiment can be described thus: ATG_RARg_TRANS: Attagene TRANS-FACTORIAL HepG2 Assay for human Retinoic Acid Receptor gamma (RARg) (AID 2283009). A digest of the protocol:
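HepG2 cells transiently transfected with multiplexed reporter units expressing chimeric RARg-GAL4 and GAL4-UAS-driven reporters; 24 h compound exposure. Reporter mRNA quantified by RT-PCR with fluorescent labelling and capillary electrophoresis; gain-of-signal fitted relative to DMSO baseline.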

Experiment [6] deals with human RAR-related Orphan Receptor beta (RORb), RORB (gene 6096) (UniProt Q92753). Description: ATG_RORb_TRANS: Attagene TRANS-FACTORIAL HepG2 Assay for human RAR-related Orphan Receptor beta (RORb) (AID 2283010). The essentials:
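HepG2 cells were transiently transfected with multiplexed GAL4-UAS reporter units expressing chimeric nuclear receptor–GAL4 proteins, then dosed for 24 h. Reporter mRNA was quantified by RT-PCR with fluorescent labelling and capillary electrophoresis; gain of signal was fitted relative to DMSO.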

In experiment [7] the target is human RAR-related Orphan Receptor gamma (RORg), RORC (gene 6097) (UniProt P51449). The experiment can be described thus: ATG_RORg_TRANS: Attagene TRANS-FACTORIAL HepG2 Assay for human RAR-related Orphan Receptor gamma (RORg) (AID 2283011). The essentials:
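Activity is scored as increase in GAL4-UAS reporter mRNA over DMSO, detected by fluorescent RT-PCR and capillary electrophoresis in HepG2 cells transiently expressing a RORg-Gal4 chimera, 24 h after dosing.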

Experiment [8] has as its target Retinoic acid receptor RXR-alpha (Homo sapiens) (UniProt P19793). The experiment can be described thus: ATG_RXRa_TRANS: Attagene TRANS-FACTORIAL HepG2 Assay for human Retinoid X Receptor alpha (RXRa) (AID 2283012). A digest of the protocol: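 HepG2 cells transiently transfected with multiplexed GAL4-UAS reporter units and chimeric NR-GAL4 fusions, dosed 24 h. Reporter mRNA measured by RT-PCR, FAM labelling, HpaI digestion and capillary electrophoresis; gain-of-signal fitted relative to DMSO baseline.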

In experiment [9] the target is human Retinoid X Receptor beta (RXRb), RXRB (gene 6257) (UniProt P28702). Description: ATG_RXRb_TRANS: Attagene TRANS-FACTORIAL HepG2 Assay for human Retinoid X Receptor beta (RXRb) (AID 2283013). A digest of the protocol: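 HepG2 cells transiently transfected with multiplexed reporter units driven by GAL4-UAS and exogenous chimeric NR-Gal4 proteins; treated 24 h. Reporter mRNA measured by RT-PCR, 6-FAM labelling and capillary electrophoresis; gain-of-signal fitted versus DMSO baseline.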
Sequence of human Retinoid X Receptor beta (RXRb), RXRB (gene 6257) (P28702 whole entry, looked up, the tested form may be a part): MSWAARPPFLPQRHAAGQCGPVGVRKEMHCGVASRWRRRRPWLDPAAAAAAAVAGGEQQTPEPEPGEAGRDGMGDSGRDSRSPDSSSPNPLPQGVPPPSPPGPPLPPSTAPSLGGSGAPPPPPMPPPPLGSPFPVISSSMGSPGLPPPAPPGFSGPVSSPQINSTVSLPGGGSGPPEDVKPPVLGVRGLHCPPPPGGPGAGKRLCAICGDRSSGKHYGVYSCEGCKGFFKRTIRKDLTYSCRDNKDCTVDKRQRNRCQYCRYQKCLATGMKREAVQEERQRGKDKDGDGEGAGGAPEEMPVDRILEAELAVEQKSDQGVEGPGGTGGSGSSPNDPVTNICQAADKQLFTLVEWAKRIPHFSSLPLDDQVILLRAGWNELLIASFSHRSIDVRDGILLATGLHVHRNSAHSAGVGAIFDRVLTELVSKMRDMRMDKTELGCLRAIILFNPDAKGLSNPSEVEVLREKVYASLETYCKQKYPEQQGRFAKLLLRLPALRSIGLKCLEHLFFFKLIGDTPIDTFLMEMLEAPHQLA

The target of experiment [10] is human Thyroid Receptor alpha (THRa1), THRA (gene 7067) (UniProt P10827). The experiment can be described thus: ATG_THRa1_TRANS: Attagene TRANS-FACTORIAL HepG2 Assay for human Thyroid Receptor alpha (THRa1) (AID 2283014). A digest of the protocol:
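First, HepG2 cells receive multiple GAL4-UAS reporter units and the chimeric receptor. They are then dosed for 24 h, after which RNA is reverse-transcribed, amplified, labelled, HpaI-cut and sized by capillary electrophoresis; gain relative to DMSO is scored.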

Read-out in experiment [11]: E-selectin (Homo sapiens) (UniProt P16581)
Description: BSK_3C_Eselectin: BioMAP Diversity Plus: 3C Assay for Eselectin Biomarker Activity (AID 2283015; active = hit-call score of the fitted dose curve at least 0.9, where 1 is the maximum; inactive = score below 0.9;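 as to outcome: cell surface E-selectin protein quantified by ELISA 24 h after dosing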). The following applies: primary human endothelial cells (HUVEC); actives raise or lower the signal. A digest of the protocol: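 Human vascular endothelium from umbilical vein is exposed to test chemicals for 24 h. E-selectin levels are read by ELISA and compared with DMSO controls.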

Read-out in experiment [12]: Interleukin-1 alpha (IL1a), IL1A (gene 3552)
Description: BSK_BE3C_IL1a: BioMAP Diversity Plus: BE3C Assay for Interleukin-1 alpha (IL1a) Biomarker Activity (AID 2283016; active = hit-call score of the fitted dose curve at least 0.9, where 1 is the maximum; inactive = score below 0.9). The following applies: primary human bronchial epithelial cells; actives raise or lower the signal. A digest of the protocol: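 Human primary bronchial epithelial cells (BE3C system) were dosed with compound and IL-1a measured by ELISA 24 h later. Activity was fitted bidirectionally against DMSO baseline; cytotoxicity was tracked in parallel cultures by SRB total-protein staining.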

Read-out in experiment [13]: Monocyte Chemoattractant Protein-1 (MCP1), CCL2 (gene 6347)
Description: BSK_3C_MCP1: BioMAP Diversity Plus: 3C Assay for Monocyte Chemoattractant Protein-1 (MCP1) Biomarker Activity (AID 2283017; active = hit-call score of the fitted dose curve at least 0.9, where 1 is the maximum; inactive = score below 0.9). The following applies: primary human endothelial cells (HUVEC); actives raise or lower the signal. The essentials:
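Endothelial cells from human umbilical vein are dosed with chemical, cultured 24 h, then assayed for MCP-1 by ELISA; both increases and decreases are modelled against DMSO controls.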

Read-out in experiment [14]: Monocyte Chemoattractant Protein-1 (MCP1), CCL2 (gene 6347)
The experiment can be described thus: BSK_4H_MCP1: BioMAP Diversity Plus: 4H Assay for Monocyte Chemoattractant Protein-1 (MCP1) Biomarker Activity (AID 2283018; active = hit-call score of the fitted dose curve at least 0.9, where 1 is the maximum; inactive = score below 0.9). The following applies: primary human endothelial cells (HUVEC); actives raise or lower the signal. The essentials: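 Human umbilical vein endothelial cells (4H system) dosed with chemical; MCP-1 measured by ELISA 24 h after dosing. Bidirectional curve fitting against DMSO negative control as baseline; parallel SRB total-protein staining tracks overt cytotoxicity.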

Read-out in experiment [15]: Human Leukocyte Antigen - DR isotype (HLADR), HLA-DRA (gene 3122)
Description: BSK_3C_HLADR: BioMAP Diversity Plus: 3C Assay for Human Leukocyte Antigen - DR isotype (HLADR) Biomarker Activity (AID 2283019; active = hit-call score of the fitted dose curve at least 0.9, where 1 is the maximum; inactive = score below 0.9;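 as to outcome: ELISA of cell-surface HLA-DR on HUVEC 24 h after dosing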). The following applies: primary human endothelial cells (HUVEC); actives raise or lower the signal. The essentials:
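Endothelial cells from human umbilical vein are treated with test chemical; after 24 h, HLA-DR levels are measured by ELISA. Data are fitted in both directions using DMSO as the baseline.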

Read-out in experiment [16]: Interleukin-8 (IL8), CXCL8 (gene 3576)
Description: BSK_3C_IL8: BioMAP Diversity Plus: 3C Assay for Interleukin-8 (IL8) Biomarker Activity (AID 2283020; active = hit-call score of the fitted dose curve at least 0.9, where 1 is the maximum; inactive = score below 0.9). The following applies: primary human endothelial cells (HUVEC); actives raise or lower the signal. The essentials: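 Primary human umbilical vein endothelial cells (3C system) were exposed to test chemical for 24 h, then IL-8 was quantified by ELISA. Responses were fitted bidirectionally against DMSO vehicle as baseline.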

Read-out in experiment [17]: Monokine induced gamma interferon (MIG), CXCL9 (gene 4283)
The experiment can be described thus: BSK_3C_MIG: BioMAP Diversity Plus: 3C Assay for Monokine induced gamma interferon (MIG) Biomarker Activity (AID 2283021; active = hit-call score of the fitted dose curve at least 0.9, where 1 is the maximum; inactive = score below 0.9;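 also: MIG protein level measured by immunoassay in the treated endothelial cultures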). The conditions noted are these: primary human endothelial cells (HUVEC); actives raise or lower the signal. A digest of the protocol: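 Primary human umbilical vein endothelial cells in the 3C system were exposed to chemical for 24 h, after which MIG was quantified by ELISA. Activity was fitted bidirectionally against DMSO as negative control and baseline.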

Read-out in experiment [18]: Intercellular Adhesion Molecule 1 (ICAM1), ICAM1 (gene 3383)
Description: BSK_3C_ICAM1: BioMAP Diversity Plus: 3C Assay for Intercellular Adhesion Molecule 1 (ICAM1) Biomarker Activity (AID 2283003; active = hit-call score of the fitted dose curve at least 0.9, where 1 is the maximum; inactive = score below 0.9). The conditions noted are these: primary human endothelial cells (HUVEC); actives raise or lower the signal. A digest of the protocol: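 Primary human umbilical vein endothelial cells in the BioMAP 3C system were exposed to chemicals for 24 h, then ICAM-1 was quantified by ELISA. Activity was fitted bidirectionally against the DMSO negative control baseline.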

Sequence of human Thyroid Receptor alpha (THRa1), THRA (gene 7067) (P10827 whole entry, looked up, the tested form may be a part): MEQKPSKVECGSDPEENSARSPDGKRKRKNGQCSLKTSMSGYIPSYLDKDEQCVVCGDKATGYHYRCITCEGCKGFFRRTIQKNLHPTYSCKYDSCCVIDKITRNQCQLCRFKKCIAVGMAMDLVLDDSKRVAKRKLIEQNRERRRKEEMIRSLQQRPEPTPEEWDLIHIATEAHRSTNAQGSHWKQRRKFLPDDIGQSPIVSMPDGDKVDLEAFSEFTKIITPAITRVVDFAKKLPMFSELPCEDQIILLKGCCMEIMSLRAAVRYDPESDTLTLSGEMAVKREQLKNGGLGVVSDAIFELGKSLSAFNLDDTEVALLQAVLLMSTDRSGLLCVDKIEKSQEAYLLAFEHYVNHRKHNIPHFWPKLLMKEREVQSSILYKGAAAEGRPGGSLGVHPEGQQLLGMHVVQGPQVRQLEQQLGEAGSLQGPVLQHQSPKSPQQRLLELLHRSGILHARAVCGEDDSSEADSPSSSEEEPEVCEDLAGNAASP
Sequence of human RAR-related Orphan Receptor beta (RORb), RORB (gene 6096) (Q92753 whole entry, looked up, the tested form may be a part): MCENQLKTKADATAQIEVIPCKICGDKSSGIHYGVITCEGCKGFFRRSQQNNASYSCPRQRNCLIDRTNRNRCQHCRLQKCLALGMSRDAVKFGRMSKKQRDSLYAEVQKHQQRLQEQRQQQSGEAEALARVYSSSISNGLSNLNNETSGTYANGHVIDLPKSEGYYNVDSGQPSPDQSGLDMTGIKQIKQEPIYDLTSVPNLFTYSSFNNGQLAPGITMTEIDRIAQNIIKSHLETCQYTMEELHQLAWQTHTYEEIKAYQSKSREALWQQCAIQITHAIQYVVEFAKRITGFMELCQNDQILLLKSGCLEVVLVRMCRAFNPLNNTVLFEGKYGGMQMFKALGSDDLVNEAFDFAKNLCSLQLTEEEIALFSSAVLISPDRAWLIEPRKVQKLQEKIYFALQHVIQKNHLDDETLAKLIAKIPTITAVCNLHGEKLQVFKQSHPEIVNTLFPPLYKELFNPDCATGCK
Sequence of human Peroxisome Proliferator-activated Receptor alpha (PPARa), PPARA (gene 5465) (Q07869 whole entry, looked up, the tested form may be a part): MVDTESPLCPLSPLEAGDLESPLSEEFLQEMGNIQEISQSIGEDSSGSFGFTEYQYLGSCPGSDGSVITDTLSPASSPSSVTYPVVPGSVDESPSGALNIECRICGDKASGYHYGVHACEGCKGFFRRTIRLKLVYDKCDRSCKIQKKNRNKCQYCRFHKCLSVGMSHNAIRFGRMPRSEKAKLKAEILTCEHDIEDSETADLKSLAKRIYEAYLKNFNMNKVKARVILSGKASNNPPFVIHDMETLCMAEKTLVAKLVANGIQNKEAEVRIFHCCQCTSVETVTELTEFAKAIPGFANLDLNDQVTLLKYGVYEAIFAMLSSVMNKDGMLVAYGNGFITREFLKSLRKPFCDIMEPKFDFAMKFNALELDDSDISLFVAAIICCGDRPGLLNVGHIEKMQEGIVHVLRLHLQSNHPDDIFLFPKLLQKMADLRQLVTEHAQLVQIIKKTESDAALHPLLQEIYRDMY
Sequence of Retinoic acid receptor RXR-alpha (Homo sapiens) (P19793 whole entry, looked up, the tested form may be a part): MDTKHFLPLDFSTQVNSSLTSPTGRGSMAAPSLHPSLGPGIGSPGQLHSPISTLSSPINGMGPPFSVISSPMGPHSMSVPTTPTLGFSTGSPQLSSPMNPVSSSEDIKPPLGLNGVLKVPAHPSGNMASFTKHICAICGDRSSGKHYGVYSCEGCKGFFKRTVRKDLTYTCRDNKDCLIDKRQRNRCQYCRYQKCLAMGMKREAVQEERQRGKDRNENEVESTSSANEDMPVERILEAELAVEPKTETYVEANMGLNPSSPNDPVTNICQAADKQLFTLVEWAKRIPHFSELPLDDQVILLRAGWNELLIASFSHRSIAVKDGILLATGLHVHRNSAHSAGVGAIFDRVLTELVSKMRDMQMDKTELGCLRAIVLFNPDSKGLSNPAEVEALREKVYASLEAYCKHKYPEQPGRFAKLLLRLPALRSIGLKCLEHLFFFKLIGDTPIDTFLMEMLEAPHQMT
Sequence of Nuclear receptor subfamily 1 group I member 2 (Homo sapiens) (O75469 whole entry, looked up, the tested form may be a part): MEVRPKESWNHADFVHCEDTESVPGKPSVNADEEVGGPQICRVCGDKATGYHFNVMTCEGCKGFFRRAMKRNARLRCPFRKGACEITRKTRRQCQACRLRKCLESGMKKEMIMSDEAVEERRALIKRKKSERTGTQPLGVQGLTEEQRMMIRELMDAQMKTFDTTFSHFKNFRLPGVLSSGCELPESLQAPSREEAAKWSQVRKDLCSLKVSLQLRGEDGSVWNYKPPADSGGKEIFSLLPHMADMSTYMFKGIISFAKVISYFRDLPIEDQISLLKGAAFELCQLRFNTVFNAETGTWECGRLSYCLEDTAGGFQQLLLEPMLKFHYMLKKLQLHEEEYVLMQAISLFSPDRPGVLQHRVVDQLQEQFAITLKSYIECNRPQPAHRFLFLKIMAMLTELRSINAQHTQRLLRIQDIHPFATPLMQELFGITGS
Sequence of E-selectin (Homo sapiens) (P16581 whole entry, looked up): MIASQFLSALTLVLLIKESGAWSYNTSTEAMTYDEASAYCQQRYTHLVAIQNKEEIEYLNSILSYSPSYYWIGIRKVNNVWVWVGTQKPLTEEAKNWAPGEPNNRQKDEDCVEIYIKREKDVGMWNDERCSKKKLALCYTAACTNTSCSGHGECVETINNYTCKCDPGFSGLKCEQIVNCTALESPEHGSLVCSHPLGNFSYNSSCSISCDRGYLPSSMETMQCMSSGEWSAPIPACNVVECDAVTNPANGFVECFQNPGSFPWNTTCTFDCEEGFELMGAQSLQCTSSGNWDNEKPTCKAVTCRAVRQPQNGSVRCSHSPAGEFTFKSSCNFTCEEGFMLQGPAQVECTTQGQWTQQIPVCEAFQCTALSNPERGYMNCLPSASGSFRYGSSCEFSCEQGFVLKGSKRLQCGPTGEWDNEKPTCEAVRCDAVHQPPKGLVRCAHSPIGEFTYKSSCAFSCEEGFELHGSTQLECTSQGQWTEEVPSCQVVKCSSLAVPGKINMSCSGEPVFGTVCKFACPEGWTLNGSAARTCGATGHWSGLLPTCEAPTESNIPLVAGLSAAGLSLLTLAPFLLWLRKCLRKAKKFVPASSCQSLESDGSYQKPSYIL
Sequence of human RAR-related Orphan Receptor gamma (RORg), RORC (gene 6097) (P51449 whole entry, looked up, the tested form may be a part): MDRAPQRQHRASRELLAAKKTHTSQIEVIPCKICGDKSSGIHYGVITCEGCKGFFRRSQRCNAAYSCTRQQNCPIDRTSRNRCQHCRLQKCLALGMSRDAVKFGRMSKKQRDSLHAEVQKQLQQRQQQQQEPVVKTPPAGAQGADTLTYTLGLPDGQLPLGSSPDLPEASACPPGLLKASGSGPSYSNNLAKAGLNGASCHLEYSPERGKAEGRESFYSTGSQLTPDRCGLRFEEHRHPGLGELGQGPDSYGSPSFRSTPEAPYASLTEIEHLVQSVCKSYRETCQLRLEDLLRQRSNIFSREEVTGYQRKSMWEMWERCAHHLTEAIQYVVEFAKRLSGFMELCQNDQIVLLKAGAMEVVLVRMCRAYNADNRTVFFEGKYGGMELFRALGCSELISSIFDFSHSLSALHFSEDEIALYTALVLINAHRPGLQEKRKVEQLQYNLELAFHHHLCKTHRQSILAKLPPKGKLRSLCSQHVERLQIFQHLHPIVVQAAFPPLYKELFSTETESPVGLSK
Sequence of human Retinoic Acid Receptor gamma (RARg), RARG (gene 5916) (P13631 whole entry, looked up, the tested form may be a part): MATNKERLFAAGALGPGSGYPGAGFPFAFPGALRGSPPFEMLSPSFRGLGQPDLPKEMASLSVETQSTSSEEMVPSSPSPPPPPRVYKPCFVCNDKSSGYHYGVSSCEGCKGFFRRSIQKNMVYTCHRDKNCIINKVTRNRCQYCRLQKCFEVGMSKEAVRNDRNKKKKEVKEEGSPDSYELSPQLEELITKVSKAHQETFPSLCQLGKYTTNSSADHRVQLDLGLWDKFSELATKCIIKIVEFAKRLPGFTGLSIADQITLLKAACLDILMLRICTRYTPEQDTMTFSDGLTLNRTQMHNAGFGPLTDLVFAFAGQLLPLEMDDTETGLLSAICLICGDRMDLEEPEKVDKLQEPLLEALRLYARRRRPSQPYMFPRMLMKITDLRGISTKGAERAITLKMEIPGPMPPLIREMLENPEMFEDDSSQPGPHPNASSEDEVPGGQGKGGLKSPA

On to `CN(C[C@@H](CC[N+]12CCC(C3CCCCC3)(CC1)CC2)c1ccc(Cl)c(Cl)c1)C(=O)c1cc(C(F)(F)F)cc(C(F)(F)F)c1`, for which the call in experiment [1], in [2], in experiment [4], in [5], in experiment [6] and in [7] was inactive. For the same compound, the compound was classed as inactive in [8], in experiment [9] and in [10]. The AC50 is 12.9 µM (active) in experiment [3]; 27.5 µM (active) in experiment [11]; 27.6 µM (active) in [12]; 21.1 µM (active) in experiment [13]; 27.2 µM (active) in experiment [14]; 14.6 µM (active) in experiment [15]. For the same compound, the AC50 in experiment [16] was 24.3 µM (active); in experiment [17] it was 33.6 µM (active).

Regarding `OC12N=C(c3ccccc3)SC1Cc1cc(Cl)ccc12` (stereo not drawn), the outcome in experiment [1], in [2], in experiment [18], in [6], in experiment [7] and in [8] was inactive. In addition, the result in experiment [9], in [11], in experiment [12], in experiment [13], in experiment [14] and in experiment [16] was inactive. The half-maximal activity concentration (AC50) in experiment [3] was 31.5 µM (active); in experiment [4], 2.41 µM (active); in [15], 33.8 µM (active).

For the compound `c1ccc2ccccc2c1`, the compound was called inactive in experiment [1], in experiment [18], in experiment [3], in [4], in [6] and in experiment [7]. Moreover, the outcome in [8], in experiment [9], in experiment [10], in experiment [11], in experiment [12] and in experiment [13] was inactive. Besides, the result in experiment [14], in experiment [15] and in [16] was inactive. Also, the AC50 in [9] was 38.9 µM (active).
